The nature of assay [1]: qHTS assay to identify small molecule antagonists of the constitutive androstane receptor (CAR) signaling pathway - cell viability counter screen (AID 1224837). Further: nearly all actives have a fitted effect of over 45% in size. Further: potency means the concentration at half of the fitted maximal effect. The essentials:
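HepG2 cells stably carrying hCAR and CYP2B6-2.2kb reporter, stimulated with 50 nM CITCO and compounds at 15 concentrations for 23 h at 37 C. Viability measured by CellTiter-Fluor fluorescence.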

In assay [2] the target is Nuclear receptor subfamily 1 group I member 3 (Homo sapiens) (UniProt Q14994). As to the kind of experiment: qHTS assay to identify small molecule antagonists of the constitutive androstane receptor (CAR) signaling pathway (AID 1224838). Further: nearly all actives have a fitted effect of over 40% in size. Further: potency means the concentration at half of the fitted maximal effect. In outline: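 HepG2 cells stably carrying hCAR and a CYP2B6-2.2kb luciferase reporter, seeded 4 hrs before compound (15 concentrations). Stimulated with 50 nM CITCO for 24 hr at 37 C. ONE-Glo luminescence read after 30 min at room temperature.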
A general note: Quantitative high-throughput screening tests each substance at several concentrations.

For assay [3] the target is unchanged. As to the kind of experiment: qHTS assay to identify small molecule agonists of the constitutive androstane receptor (CAR) signaling pathway (AID 1224839). Further: nearly all actives have a fitted effect of over 15% in size. Further: potency means the concentration at half of the fitted maximal effect. In outline:
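HepG2 cells stably co-transfected with hCAR and a CYP2B6-2.2kb luciferase reporter; compounds at 15 concentrations with 0.75 uM PK11195 present. After 24 hr at 37 C, luciferase read by ONE-Glo luminescence.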

Assay [4] in a line: qHTS assay to identify small molecule antagonists of the estrogen related receptor signaling pathway with the pleiotropic PPARgamma coactivator (PGC) from Tox21 10K library - cell viability counter screen (AID 1224840; active means well fitted cell-killing curve with a large enough effect in the repeat runs, not every such curve was filed as active; further: nearly all actives have a fitted effect of over 40% in size; further: potency means the concentration at half of the fitted maximal effect). In outline: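 PGC/ERR cells (2,000/well) plated 6 h, then compound-treated for 17.5 h at 37 C. Viability measured by CellTiter-Fluor fluorescence after 30 min at 37 C, multiplexed with the pathway assay.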

Assay [5] can be described thus: qHTS assay to identify small molecule antagonists of the estrogen related receptor signaling pathway with the pleiotropic PPARgamma coactivator (PGC) from Tox21 10K library (AID 1224841; call rule not given here; further: actives are mostly falling curves and most rising ones were filed inactive; nearly all actives have a fitted effect of over 50% in size). The essentials: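 PGC/ERR cell line, 2,000 cells/well, pre-incubated 6 hours at 37 C, then exposed to compounds for 18 hours at 37 C; luciferase read with One-Glo luminescence after 30 min at room temperature.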

Assay [6] deals with Thyrotropin receptor (Homo sapiens) (UniProt P16473). Nature of the assay: qHTS assay to identify small molecule agonists of the thyroid stimulating hormone receptor (TSHR) signaling pathway (AID 1224843; calls by dose curve; further: nearly all actives have a fitted effect of over 45% in size). The essentials: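 Steps: seed 800 TSHR-HEK293 cells per well; add test compound and hold 30 min at ambient temperature; dispense cAMP-d2 then anti-cAMP cryptate; incubate 1 h at ambient; measure fluorescence intensity.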

Assay [7] can be described thus: qHTS assay to identify small molecule agonists of the hypoxia (HIF-1) signaling pathway - cell viability counter screen (AID 1224844; calls by dose curve; further: nearly all actives have a fitted effect of over 50% in size). The essentials: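 HRE-bla ME-180 cells, 2,000/well in 0.5% dialyzed FBS medium, treated 17 h at 37C with compounds. Viability read in the same wells as the bla reporter, by CellTiter-Glo luminescence after 30 min at room temperature.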

Assay [8] can be described thus: qHTS assay to identify small molecule agonists of H2AX (AID 1224845; active means well fitted activation curve with a large enough effect in the signal ratio in the repeat runs, not every such curve was filed as active; the % refers to the signal ratio). In outline:
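Wild-type CHO-K1 cells, plated overnight, exposed 3hr at 37C to 15 concentrations (0.76% DMSO final). Lysed, then HTRF anti-pH2AX (S139) cryptate and anti-H2AX-d2 antibodies, 24 hr room temperature; 665/620 nm emission read.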

A short description of assay [9]: qHTS assay to identify small molecule agonists of the hypoxia (HIF-1) signaling pathway (AID 1224846; active means well fitted activation curve with a large enough effect in the signal ratio in the repeat runs, not every such curve was filed as active; the % refers to the signal ratio). The essentials: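 HRE-bla ME-180 beta-lactamase reporter cells in medium with 0.5% dialyzed FBS, pre-incubated 5 h then exposed to compounds 17 h at 37C, 5% CO2; reporter induction read with CCF4-AM FRET substrate.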
Assay [10] is described as follows: qHTS assay to identify small molecule antagonists of the estrogen related receptor (ERR) signaling pathway from Tox21 library (AID 1224848). Further: nearly all actives have a fitted effect of over 50% in size. Further: potency means the concentration at half of the fitted maximal effect. The essentials: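 Luminescent reporter read-out (ONE-Glo) from NTP's ERR cell line after 18 h treatment at 37 C with DMSO-dissolved Tox21 compounds; cells pre-plated 6 h beforehand at 2,000 per well.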
The nature of assay [11]: qHTS assay to identify small molecule agonists of the estrogen related receptor (ERR) signaling pathway from Tox21 library (AID 1224849; calls by dose curve; further: nearly all actives have a fitted effect of over 15% in size). The settings on record: ERR reporter cell line, ONE-Glo luciferase, 18 h; at 92.4 µM (top of the series) unless noted. In outline: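 ERR reporter cells (NTP line) pre-incubated 6 hours at 37 C, then exposed to compounds for 18 hours at 37 C. ONE-Glo luciferase luminescence was read after 30 minutes at room temperature.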

Assay [12] in a line: qHTS RealTime-Glo MT Cell Viability Assay in HepG2 cells - 24 hour (AID 1224867). Further: nearly all actives have a fitted effect of over 50% in size. Further: potency means the concentration at half of the fitted maximal effect. In outline:
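Tox21 10K library screened in qHTS format on HepG2 cells carrying RealTime-Glo reagents. Compounds were added after a 5 h preincubation, and the luminescent signal from continuous culture was measured repeatedly during 40 h treatment.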

Assay [13] is described as follows: qHTS RealTime-Glo MT Cell Viability Assay in HEK293 cells - 32 hour (AID 1224868). Further: nearly all actives have a fitted effect of over 50% in size. Further: potency means the concentration at half of the fitted maximal effect. On activity change, negative = cytotoxic: top concentration of the series differs between compounds. In outline:
(§1)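 Luminescence generated by NanoLuc from substrate produced by living HEK293 cells served as the viability signal. Each value reflects the reading at its stated time point during continuous 40 h compound exposure at 37 C.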

Assay [14] is described as follows: A CellTox Green Cytotoxicity Assay to monitor cytotoxicity in HEK293 cells - 0 hour (AID 1224869). Further: nearly all actives have a fitted effect of over 50% in size. In outline: (§2)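 HEK293 cells, 600/well, were preincubated 5 hours and then exposed to compounds at 37 C for up to 40 hours. A cell-impermeant cyanine dye staining dead-cell DNA was read by fluorescence at 0, 8, 16, 24, 32 and 40 h time points.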
Assay [15] is described as follows: qHTS RealTime-Glo MT Cell Viability Assay in HepG2 cells - 40 hour (AID 1224870). Further: nearly all actives have a fitted effect of over 50% in size. Further: potency means the concentration at half of the fitted maximal effect. The essentials:
(§3)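 HepG2 cells (600/well) mixed with RealTime-Glo MT reagent, settled 5 h at 37 C/5% CO2 before compound addition. Nonlytic NanoLuc luminescence from viable-cell prosubstrate reduction read repeatedly during 40 h treatment at 37 C.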

Assay [16] in a line: A CellTox Green Cytotoxicity Assay to monitor cytotoxicity in HEK293 cells - 40 hour (AID 1224871). Further: nearly all actives have a fitted effect of over 45% in size. Further: potency means the concentration at half of the fitted maximal effect. The essentials:
as §2

Assay [17] in a line: qHTS RealTime-Glo MT Cell Viability Assay in HEK293 cells - 16 hour (AID 1224872). Further: nearly all actives have a fitted effect of over 50% in size. Further: potency means the concentration at half of the fitted maximal effect. On activity change, negative = cytotoxicity: top concentration of the series differs between compounds. The essentials:
as §1

A short description of assay [18]: qHTS RealTime-Glo MT Cell Viability Assay in HepG2 cells - 8 hour (AID 1224873). Further: nearly all actives have a fitted effect of over 55% in size. Further: potency means the concentration at half of the fitted maximal effect. In outline: as §3
Assay [19] can be described thus: qHTS assay to identify small molecule agonists of the estrogen related receptor signaling pathway with the pleiotropic PPARgamma coactivator (PGC) from Tox21 10K library (AID 1224842). Further: nearly all actives have a fitted effect of over 15% in size. In outline: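 PGC/ERR reporter cell line, 2,000 cells per well, incubated 6 h at 37 C before 23 nL compound in DMSO was added. After 18 h at 37 C, One-Glo luminescence read following 30 min at room temperature.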

The nature of assay [20]: qHTS assay to identify small molecule agonists of H2AX - cell viability counter screen (AID 1224847; calls by dose curve; further: nearly all actives have a fitted effect of over 30% in size; further: potency means the concentration at half of the fitted maximal effect; on activity change, negative = cytotoxicity: top concentration of the series differs between compounds). In outline:
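CHO-K1 cells plated overnight at 37C, then exposed 3 h at 37C to compounds at 15 concentrations (0.76% DMSO final). Viability by CellTiter-Glo luminescence after 30 min at room temperature.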

We go through 7 compounds from PubChem BioAssay (Tox21).

Unmarked numbers belong to inactive results. Records with an inconclusive call do not appear. Activity calls are given as the source filed them. Unless noted, the call rests on the fitted dose curve; in most records, active means well fitted curve in the direction sought with a large enough effect in the repeat runs; inconclusive means weak or mixed curves; inactive means no such curve, though single readings can be large; an effect the other way counts as inactive or inconclusive.
On the % scale 0 is the no-effect control and ±100 the full control effect.

Sequence of Thyrotropin receptor (Homo sapiens) (P16473 whole entry, looked up): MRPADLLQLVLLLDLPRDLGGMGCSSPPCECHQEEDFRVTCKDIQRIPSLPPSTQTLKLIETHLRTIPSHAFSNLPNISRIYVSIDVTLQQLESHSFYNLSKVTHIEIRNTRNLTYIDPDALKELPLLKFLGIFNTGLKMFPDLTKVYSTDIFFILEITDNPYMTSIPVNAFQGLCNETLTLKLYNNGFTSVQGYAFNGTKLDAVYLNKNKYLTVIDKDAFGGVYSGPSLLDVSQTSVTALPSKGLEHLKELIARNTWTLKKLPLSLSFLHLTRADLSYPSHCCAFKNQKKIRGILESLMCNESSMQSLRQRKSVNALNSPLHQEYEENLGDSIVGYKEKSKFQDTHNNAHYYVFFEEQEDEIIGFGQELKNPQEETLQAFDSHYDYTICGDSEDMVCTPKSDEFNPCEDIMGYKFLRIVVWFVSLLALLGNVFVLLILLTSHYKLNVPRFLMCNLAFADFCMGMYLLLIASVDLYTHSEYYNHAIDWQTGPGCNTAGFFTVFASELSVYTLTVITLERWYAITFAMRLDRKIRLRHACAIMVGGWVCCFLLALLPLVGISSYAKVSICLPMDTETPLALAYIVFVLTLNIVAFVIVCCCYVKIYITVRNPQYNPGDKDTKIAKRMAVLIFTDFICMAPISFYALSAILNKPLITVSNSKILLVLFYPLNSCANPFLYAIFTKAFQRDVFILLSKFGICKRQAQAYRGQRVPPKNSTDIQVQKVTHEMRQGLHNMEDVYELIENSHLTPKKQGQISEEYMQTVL
Sequence of Nuclear receptor subfamily 1 group I member 3 (Homo sapiens) (Q14994 whole entry, looked up): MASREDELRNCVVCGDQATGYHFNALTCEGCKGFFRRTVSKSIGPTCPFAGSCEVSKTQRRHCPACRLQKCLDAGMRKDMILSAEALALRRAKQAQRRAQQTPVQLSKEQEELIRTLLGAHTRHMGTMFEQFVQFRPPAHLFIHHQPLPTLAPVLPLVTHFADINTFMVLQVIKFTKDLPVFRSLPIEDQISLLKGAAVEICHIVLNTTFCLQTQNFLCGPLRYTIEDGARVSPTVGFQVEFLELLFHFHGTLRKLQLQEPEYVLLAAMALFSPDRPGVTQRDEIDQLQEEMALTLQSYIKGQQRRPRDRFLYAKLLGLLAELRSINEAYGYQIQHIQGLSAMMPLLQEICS

Consider `CCCC(C)C=O` (stereo unspecified), for which the Potency result in [1], in assay [2], in assay [3], in assay [4], in assay [5] and in [6] was “inactive” throughout. Moreover, the Potency result in assay [7], in assay [8], in assay [9], in [10], in assay [12] and in [13] was “inactive” each time. Besides, the Potency entry in assay [14], in assay [15], in [16], in assay [17] and in assay [18] was “inactive” in each case. The activity change, positive = activation in assay [11] is 4.95%.
Turning to `COC(=O)c1ccc([N+](=O)[O-])cc1`, the Potency entry in assay [1], in [2], in assay [3], in assay [4], in [19] and in assay [6] was “inactive” in each case. In addition, the Potency result in assay [7], in assay [8], in assay [9], in assay [10], in [12] and in assay [13] was “inactive” in each case. Also, the Potency entry in assay [14], in assay [15], in assay [16], in assay [17] and in assay [18] was “inactive” in each case. In addition, the activity change, positive = activation in [11] was 1.35%.
Take `C=C1CC[C@H]2O[C@]2(C)CC[C@@H]2[C@@H]1CC2(C)C`: the Potency entry in [1], in assay [2], in assay [3], in assay [4], in assay [5] and in assay [19] was “inactive” throughout. For the same compound, the Potency result in assay [6], in assay [7], in assay [8], in assay [9], in [20] and in [10] was “inactive” in each case. For the same compound, the Potency entry in assay [12], in assay [14], in assay [15], in assay [16] and in assay [18] was “inactive” each time. In addition, the activity change, positive = activation in assay [11] is 2.38%.
With `O=C1CCCCCCCCCCCCCC1`, the Potency result in assay [1], in [2], in assay [4], in assay [5], in [19] and in [6] was “inactive” each time. Besides, the Potency entry in [20], in assay [10], in assay [12], in [13], in assay [14] and in assay [15] was “inactive” in each case. The Potency entry in assay [17] and in assay [18] was “inactive” throughout. In addition, the Potency in [3] was 30.6 µM (active); in assay [16] it was 43.6 µM (active). Besides, the activity change, positive = activation in assay [11] is 1.09%.
`CC/C(=C(/c1ccc(O)cc1)c1ccc(OCCN(C)C)cc1)c1ccccc1`: the Potency was 32 µM (active) in assay [1]; 35.9 µM (active) in assay [2]; 32 µM (active) in assay [4]; 41.9 µM (active) in assay [20]; 18 µM (active) in assay [10]; 18.2 µM (active) in [12]. Moreover, the Potency is 9.11 µM (active) in assay [13]; 12.9 µM (active) in assay [15]; 20.4 µM (active) in assay [16]; 12.9 µM (active) in [17]; 28.8 µM (active) in assay [18]. The Potency entry in assay [3], in [19] and in assay [14] was “inactive” each time. Moreover, the activity change, positive = activation in [11] was -77.3% [at 42.5 µM].
With `O=C(O)C[C@H](O)C[C@H](O)/C=C/c1c(C2CC2)nc2ccccc2c1-c1ccc(F)cc1`, the activity change, negative = cytotoxicity in [1] is -0.918% [at 19 µM]; in assay [7] it was -17.5% [at 15.8 µM]; in assay [20], -0.332% [at 31.6 µM]; in assay [12], -20.3% [at 15.8 µM]; in [17] it was 7.11% [at 15.8 µM]. Moreover, the results for the activity, negative = inhibition in assay [2], in [5] and in assay [10] were -27.1% [at 19 µM], 10.6% [at 19 µM] and 60.7% [at 19 µM], respectively. Moreover, the activation was -6.78% [at 19 µM] in assay [3], -0.0293% [at 19 µM] in [19], -24.9% [at 19 µM] in assay [6] and 0.144% [at 15.8 µM] in assay [9]. The figures for the viability change, negative = cytotoxic in [4] and in assay [18] were -0.117% [at 19 µM] and 4.17% [at 15.8 µM], respectively. Further, in assay [8], the activation (H2AX phosphorylation) is -2.12% [at 31.6 µM]. Also, the activity change, positive = activation in [11] was 31.2% [at 19 µM] (active). Besides, the activity change, negative = cytotoxic in [13] was -6.08% [at 15.8 µM]; in [15], -27.7% [at 15.8 µM]. In addition, the cytotoxicity in assay [14] is -2.87% [at 15.8 µM]. Also, in [16], the cytotoxicity increase is 1.42% [at 15.8 µM].
Consider `CCCCCCCCCCCCN1CCCC1=O`, for which the Potency entry in assay [1], in assay [2], in [4], in [5], in assay [19] and in assay [8] was “inactive” each time. The Potency entry in assay [14] and in assay [15] was “inactive” in each case. The Potency in assay [3] is 54.5 µM (active). The activity change, positive = activation in [11] was -16.7%.
